Results filed as inconclusive are left out. A number with no mark means an inactive call. Calls come from the whole dose curve; as a rule, active = well fitted activation curve with a large enough effect; inconclusive = small, poorly fitted or top-dose-only effect; inactive = flat fitted curve, though single readings scatter.
Test: qHTS for Inhibitors of Cell Surface uPA Generation: FP59 Counterscreen for Cherry-picked Compounds; note: 0% is about no effect
Conditions: FP59 anthrax toxin cytotoxicity counterscreen, cells; series mostly up to 115 µM; activity (protection from FP59): at the top concentration

| Compound | activity (protection from FP59) |
| --- | --- |
| c1cncc(C2CCCCN2)c1 (stereo not given) | -0.643% |
| Cc1ccccc1O | -1.37% |
| CCOc1ccc(CN2CCN(C(=O)Cc3ccccc3)CC2)cc1 | -0.338% |
| O=C(c1ccc(F)c([N+](=O)[O-])c1)N1CC2CC(C1)c1cccc(=O)n1C2 (stereo not given) | -1.17% |
| C[N+](C)(C)CCOC(=O)CBr | -1.22% |
| COc1ccc(-c2nn(CCC#N)cc2C(=O)Nc2cccc([N+](=O)[O-])c2)cc1OC | -1.37% |
| O=c1[nH]c(=O)n(-c2ccc(Cl)cc2)c(O)c1C=Nc1ccc(S(=O)(=O)Nc2nccs2)cc1 | -1.39% |
| COc1ccccc1NC(=O)N1C[C@@H]2C[C@@H](C1)c1cccc(=O)n1C2 | -1.26% |
| COc1ccc(-c2nn(CCC#N)cc2C(=O)Nc2ccccc2)cc1OC | -1.33% |
| FC(F)(F)Oc1ccc(NC2=NCCCS2)cc1 | -1.48% |
| O=c1[nH]c(=O)n(CCc2ccccc2)c(O)c1C=NC1CC1 | -1.46% |
| COc1ccccc1N1CCN(Cc2ccc(SC)cc2)CC1 | -1.45% |
| CCOC(=O)c1ccc(N=Cc2c(O)n(-c3ccc(OC)cc3)c(=S)[nH]c2=O)cc1 | -1.58% |
| COC(=O)C1=C(c2cccc(OC)c2OC)C[C@@H]2CC[C@H]1N2C(=O)NC1CC1 | -1.47% |
| Cc1cc(C(=O)NP(=O)(N2CCOCC2)N2CCOCC2)c(C)n1C1CC1 | -0.0947% |
| CCCCCn1c(=O)c(C(=O)Nc2ccccn2)c(O)c2ccccc21 | -0.573% |
| O=P1(NCCCl)OCCCN1CCCl (stereo not given) | -0.82% |
| Cc1ccc(-n2c(O)c(C=NCCN3CCNCC3)c(=O)[nH]c2=S)cc1 | -1.47% |
| Cc1ncc(CN2CCCC(C(=O)c3cccc(OC(C)C)c3)C2)s1 (stereo not given) | -1.32% |
| COCC(=O)N1Cc2ccccc2-n2nncc2C1 | -1.41% |
